The nature of assay [1]: NCI Yeast Anticancer Drug Screen. Data for the rad50 strain (AID 155).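 Also: 0% = growth of vehicle-only cultures of the same strain.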 As to conditions: S. cerevisiae rad50 strain growth inhibition, hits give high values. In a few lines: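 Yeast carrying a defined DNA repair defect were exposed to test compounds, and growth was compared with vehicle-treated controls to give percent inhibition.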
A short description of assay [2]: NCI Yeast Anticancer Drug Screen. Data for the mec2-1 strain (AID 157). The settings on record: S. cerevisiae mec2-1 strain, hits give high values. The method, boiled down:
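Growth inhibition is read against vehicle-treated controls after compound exposure of the mec2-1 yeast strain, which is defective in DNA damage repair or cell cycle control.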

The nature of assay [3]: NCI Yeast Anticancer Drug Screen. Data for the sgs1 mgt1 strain (AID 161).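 Also: 0% = growth of cultures given vehicle only.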 The settings on record: S. cerevisiae sgs1 mgt1 strain, hits give high values. In a few lines: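 Growth of a repair-deficient yeast mutant was monitored after compound treatment and expressed as inhibition relative to vehicle-treated cultures.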
Assay [4] in a line: NCI Yeast Anticancer Drug Screen. Data for the cln2 rad14 strain (AID 165).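 Also: 0% = growth equal to vehicle treated cultures.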 The settings on record: S. cerevisiae cln2 rad14 strain, hits give high values. The method, boiled down:
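Growth inhibition, relative to vehicle-treated controls, is the read-out. The test organism is a yeast strain with defined genetic alterations, cln2 rad14.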

Assay [5] in a line: NCI Yeast Anticancer Drug Screen. Data for the bub3 strain (AID 167). As to conditions: S. cerevisiae bub3 mutant strain, hits give high values. In a few lines: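 Compounds were applied to a genetically altered yeast strain carrying a cell-cycle control defect. Growth inhibition was scored against vehicle-treated controls.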
Assay [6] can be described thus: NCI Yeast Anticancer Drug Screen. Data for the mlh1 rad18 strain (AID 175). As to conditions: S. cerevisiae mlh1 rad18 strain growth inhibition, hits give high values. The method, boiled down:
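Cells of a genetically altered yeast strain, deficient in DNA damage repair, were treated with compound. Their growth was then compared with that of vehicle-treated cultures to give inhibition.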

The mark [7] stands for this setting: at 5.0 µM (retest, dose inferred, filed as 0.5).
Where [8] appears, read: at 50.0 µM (retest, dose inferred, filed as 5.0).

SMILES strings stand for the structures. About 79,000 compounds went through this panel and 15% of them were active in at least one assay; those are over-represented in the sample as a whole. Values without a mark were called inactive. Calls of active or inactive are those of the source. Rule as the data show it: active = growth inhibition above about 70%; inactive = the rest.

As to `CC(=O)[O-].[Zn].c1ccc(/C(=N\Nc2ccccn2)c2ccccn2)cc1`, the growth inhibition in assay [1] (setting [7]) is 29%; in assay [1] (setting [8]), 66%; in assay [1] (at 50.0 µM), 41.9%; in assay [2] (setting [7]), 37%; in assay [2] (setting [8]), 61%; in assay [2] (at 50.0 µM), 9.8%. The growth inhibition is 38% in assay [3] (setting [7]); 83% (active) in assay [3] (setting [8]); 23.8% in assay [3] (at 50.0 µM); 26% in assay [4] (setting [7]); 78% (active) in assay [4] (setting [8]); 13.8% in assay [4] (at 50.0 µM). Also, the growth inhibition in assay [5] (setting [7]) was 44%; in assay [5] (setting [8]), 86% (active); in assay [5] (at 50.0 µM), 34.6%; in assay [6] (setting [7]) it was 36%; in assay [6] (setting [8]), 68%; in assay [6] (at 50.0 µM) it was 41.1%.
With `CCCCCCCC[N+](CCCC)(CCCC)CCCC` (tested in a mixture with another compound), the growth inhibition was 99% (active) in assay [1] (setting [7]); 99% (active) in assay [1] (setting [8]); 99.5% (active) in assay [1] (at 50.0 µM); 99% (active) in assay [2] (setting [7]); 100% (active) in assay [2] (setting [8]); 99.7% (active) in assay [2] (at 50.0 µM). Also, the growth inhibition is 100% (active) in assay [3] (setting [7]); 100% (active) in assay [3] (setting [8]); 99.5% (active) in assay [3] (at 50.0 µM); 97% (active) in assay [4] (setting [7]); 99% (active) in assay [4] (setting [8]); 99.5% (active) in assay [4] (at 50.0 µM). The growth inhibition is 100% (active) in assay [5] (setting [7]); 99% (active) in assay [5] (setting [8]); 99.7% (active) in assay [5] (at 50.0 µM); 99% (active) in assay [6] (setting [7]); 99% (active) in assay [6] (setting [8]); 99.3% (active) in assay [6] (at 50.0 µM).
As for `CN(C)c1ccc(C2N(Cc3ccc(N(CCCl)CCCl)cc3Cl)CCCN2Cc2ccc(N(CCCl)CCCl)cc2Cl)cc1`, the growth inhibition in assay [1] (setting [7]) was 1%; in assay [1] (setting [8]) it was 97% (active); in assay [1] (at 50.0 µM), 93.5% (active); in assay [2] (setting [7]) it was -12%; in assay [2] (setting [8]) it was 98% (active); in assay [2] (at 50.0 µM), 90.9% (active). Moreover, the growth inhibition in assay [3] (setting [7]) was 1%; in assay [3] (setting [8]), 98% (active); in assay [3] (at 50.0 µM) it was 99% (active); in assay [4] (setting [7]), 1%; in assay [4] (setting [8]), 97% (active); in assay [4] (at 50.0 µM) it was 15.8%. The growth inhibition in assay [5] (setting [7]) was -1%; in assay [5] (setting [8]) it was 97% (active); in assay [5] (at 50.0 µM), 93.8% (active); in assay [6] (setting [7]), 6%; in assay [6] (setting [8]), 98% (active); in assay [6] (at 50.0 µM) it was 95.2% (active).
In the case of `CO/C(N)=C(\C#N)N=Cc1cccnc1`, the growth inhibition in assay [1] (setting [7]) is 25%; in assay [1] (setting [8]), 26%; in assay [1] (at 50.0 µM) it was 29.6%; in assay [2] (setting [7]), 25%; in assay [2] (setting [8]) it was 30%; in assay [2] (at 50.0 µM), 80.2% (active). Besides, the growth inhibition is 20% in assay [3] (setting [7]); 32% in assay [3] (setting [8]); 36.7% in assay [3] (at 50.0 µM); 26% in assay [4] (setting [7]); 25% in assay [4] (setting [8]); 15.4% in assay [4] (at 50.0 µM). For the same molecule, the growth inhibition is 29% in assay [5] (setting [7]); 47% in assay [5] (setting [8]); 48.2% in assay [5] (at 50.0 µM); 29% in assay [6] (setting [7]); 25% in assay [6] (setting [8]); -25.4% in assay [6] (at 50.0 µM).
Consider `CSc1ncc(COP(=S)(OCc2cnc(SC)nc2N)OCc2cnc(SC)nc2N)c(N)n1`, for which the growth inhibition is -1% in assay [1] (setting [7]); -2% in assay [1] (setting [8]); -39.3% in assay [1] (at 50.0 µM); 15% in assay [2] (setting [7]); -6% in assay [2] (setting [8]); -5.35% in assay [2] (at 50.0 µM). For the same molecule, the growth inhibition in assay [3] (setting [7]) was 1%; in assay [3] (setting [8]), 3%; in assay [3] (at 50.0 µM), -15.9%; in assay [4] (setting [7]), 8%; in assay [4] (setting [8]) it was -3%; in assay [4] (at 50.0 µM), 23.9%. For the same molecule, the growth inhibition in assay [5] (setting [7]) is -1%; in assay [5] (setting [8]) it was -3%; in assay [5] (at 50.0 µM), -2.3%; in assay [6] (setting [7]), -1%; in assay [6] (setting [8]) it was 9%; in assay [6] (at 50.0 µM) it was 23%.
On to `O=C(Cl)c1ccccn1`, for which the growth inhibition in assay [1] (setting [7]) was 6%; in assay [1] (setting [8]) it was 98% (active); in assay [1] (at 50.0 µM), 99.5% (active); in assay [2] (setting [7]) it was 7%; in assay [2] (setting [8]) it was 99% (active); in assay [2] (at 50.0 µM), 99.5% (active). Also, the growth inhibition in assay [3] (setting [7]) is 7%; in assay [3] (setting [8]) it was 99% (active); in assay [3] (at 50.0 µM), 77.8% (active); in assay [4] (setting [7]) it was 6%; in assay [4] (setting [8]) it was 99% (active); in assay [4] (at 50.0 µM), 99.3% (active). The growth inhibition is 4% in assay [5] (setting [7]); 99% (active) in assay [5] (setting [8]); 99.3% (active) in assay [5] (at 50.0 µM); 1% in assay [6] (setting [7]); 99% (active) in assay [6] (setting [8]); 99.5% (active) in assay [6] (at 50.0 µM).
`Cc1cc(N(C)C)c2ccccc2[n+]1CCCCCCCCCC[n+]1c(C)cc(N(C)C)c2ccccc21`: the growth inhibition in assay [1] (setting [7]) was 92% (active); in assay [1] (setting [8]), 98% (active); in assay [1] (at 50.0 µM), 89.1% (active); in assay [2] (setting [7]), 98% (active); in assay [2] (setting [8]), 99% (active); in assay [2] (at 50.0 µM), 91.8% (active). The growth inhibition in assay [3] (setting [7]) is 95% (active); in assay [3] (setting [8]), 99% (active); in assay [3] (at 50.0 µM) it was 88.8% (active); in assay [4] (setting [7]), 87% (active); in assay [4] (setting [8]) it was 96% (active); in assay [4] (at 50.0 µM), 91% (active). Also, the growth inhibition in assay [5] (setting [7]) was 94% (active); in assay [5] (setting [8]), 98% (active); in assay [5] (at 50.0 µM), 89.5% (active); in assay [6] (setting [7]) it was 97% (active); in assay [6] (setting [8]), 99% (active); in assay [6] (at 50.0 µM), 91.8% (active).

For the origin of these results see PubChem BioAssay (NCI).
